Measurements reported in PubChem BioAssay AID1942 (Johns Hopkins Ion Channel Center, 2009).
Screen size: about 2,400 compounds; about 580 (24%) were called active.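 How the source made its calls: active means activity change at or above the mean plus 3 SD of buffer wells without dofetilide, per plate; inactive means the rest.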 These entries were drawn from the full list.

biological target: Potassium voltage-gated channel subfamily KQT member 2 (Rattus norvegicus) (UniProt O88943); assay: rat KCNQ2 channel activation by compounds alone, confirmation, counter-screen for hERG block protector project, cell-based, CHO, FluxOR thallium flux (AID 1942); conditions: CHO-KCNQ2 cells, FluxOR thallium flux fluorescence; at 10 µM; stronger effect = higher value;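 further: normalized value minus buffer-control mean plus three SD of buffer wells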
Sequence (O88943 whole entry, looked up): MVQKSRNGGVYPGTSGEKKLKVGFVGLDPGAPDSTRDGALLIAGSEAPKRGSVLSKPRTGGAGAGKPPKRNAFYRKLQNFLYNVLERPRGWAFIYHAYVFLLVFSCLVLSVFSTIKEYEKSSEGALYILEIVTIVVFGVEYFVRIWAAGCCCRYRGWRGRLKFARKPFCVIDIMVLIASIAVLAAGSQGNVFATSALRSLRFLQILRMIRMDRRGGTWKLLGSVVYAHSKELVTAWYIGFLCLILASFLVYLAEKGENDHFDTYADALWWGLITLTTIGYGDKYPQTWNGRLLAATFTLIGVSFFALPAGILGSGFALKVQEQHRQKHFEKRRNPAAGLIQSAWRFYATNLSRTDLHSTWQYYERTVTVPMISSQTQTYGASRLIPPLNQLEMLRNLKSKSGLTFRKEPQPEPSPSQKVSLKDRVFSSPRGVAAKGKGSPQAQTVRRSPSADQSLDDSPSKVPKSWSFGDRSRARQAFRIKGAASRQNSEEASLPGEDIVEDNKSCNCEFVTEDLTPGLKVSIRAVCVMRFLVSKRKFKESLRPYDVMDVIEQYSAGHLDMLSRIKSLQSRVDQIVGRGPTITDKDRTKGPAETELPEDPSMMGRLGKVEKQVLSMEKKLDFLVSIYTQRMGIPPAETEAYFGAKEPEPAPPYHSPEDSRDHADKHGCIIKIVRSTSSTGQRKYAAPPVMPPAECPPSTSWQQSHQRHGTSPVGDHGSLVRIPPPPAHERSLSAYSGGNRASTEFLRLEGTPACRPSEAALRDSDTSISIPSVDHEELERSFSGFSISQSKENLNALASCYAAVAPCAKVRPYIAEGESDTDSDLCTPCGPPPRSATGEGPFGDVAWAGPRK

SMILES	activity change, less the hit threshold
CC(=O)NC(CSC(CC(=O)c1ccco1)c1ccc(C)cc1)C(=O)O (stereo not drawn)	-4.9% (inactive)
CCn1c2ccccc2c2cc(NC(=O)COc3ccccc3)ccc21	-20.7% (inactive)
CCNC(=O)NC1c2ccccc2CSc2ccccc21 (stereo not drawn)	-20.6% (inactive)
O=C(O)Cc1cc(I)c(Oc2ccc(O)c(I)c2)c(I)c1	93.7% (active)
Cn1cc(/C=N/n2cnc3scc(-c4ccc(Cl)cc4)c3c2=O)c2ccccc21	-18.8% (inactive)
COc1ccc2nc(/N=C/c3c(C)[nH]n(-c4ccc(C)cc4C)c3=O)sc2c1	23% (active)
CC1(C)CC(=O)c2c(nn(-c3ccccc3)c2-c2ccncc2)C1	-16.4% (inactive)
COc1ccc(-c2csc(NC(=S)NC(=O)c3cccs3)n2)cc1Br	-20.8% (inactive)
COc1ccc(C(=O)CC(=O)C(=O)Nc2ccc(Cl)cc2)cc1	-2.1% (inactive)
Cn1ncc2c(O/N=C(\N)c3ccc(C(F)(F)F)cc3)ncnc21	-7.2% (inactive)
O=[N+]([O-])c1ccccc1OCCNCc1ccccc1	-14.6% (inactive)
COc1cccc(C=Nc2cc(C)cc(C)c2)c1O	10% (active)
S=c1nc(C2CCCCC2)[nH]c2ccccc12	4.1% (active)
Cc1nn(CC(=O)Nc2ccc(C(=O)N3CCCC3)cc2)c(=O)c2ccccc12	11.5% (active)
Cc1ccc(C2C(C#N)=C(N)OC3=C2C(=O)CC(C)(C)C3)s1 (stereo not drawn)	-16.9% (inactive)
C/C(=C/CCC(C)[C@H]1CC[C@@]2(C)C3=C(CC[C@]12C)[C@@]1(C)CCC(=O)C(C)(C)[C@@H]1CC3)C(=O)O (stereo partly drawn)	-36.3% (inactive)
C/C(=N\NC(=S)Nc1c(C)cccc1C)c1cc2ccccc2o1	-16.4% (inactive)
COC(=O)C1=NN(C(=O)c2ccc(Cl)cc2)C(O)(c2ccccc2)C1 (stereo not drawn)	76.9% (active)
S=C(N/N=C/c1ccccc1Cl)Nc1cccc(Cl)c1Cl	8.6% (active)
Cc1cccc(NC(=S)NC(=O)c2cc(-c3ccccc3)nc3ccccc23)c1	-14.7% (inactive)
O=C(c1c(O)c2ccccc2oc1=O)C1CCCCC1	-4.8% (inactive)

SMILES	activity change, less the hit threshold
O=C(O)c1ccccc1NC(=O)c1cc2ccccc2oc1=O	-5.1% (inactive)
Cc1ccc2c(c1)N(CCC(=O)NCc1cccnc1)C(=O)CO2	-10.8% (inactive)
O=C(O)c1cc(/C=N\O)ccc1OCc1ccccc1	-16.1% (inactive)
Cc1nc2n(n1)CC(O)CS2 (stereo not drawn)	-16.3% (inactive)
Cc1cccc(NC(=O)CN2C(=O)S/C(=C\c3ccc(-c4cccc(C(=O)O)c4C)o3)C2=O)c1	-15.3% (inactive)
COc1ccccc1NC(=O)Cc1nnc(SCC(=O)Nc2nccs2)n1C	-13.3% (inactive)
COc1ccc(OC(=O)Cc2cccc3ccccc23)cc1	-8.5% (inactive)
CCOC(=O)c1nnn(CC(=O)Nc2cccc(F)c2)c1C(=O)OCC	-9.5% (inactive)
COc1ccc(NC(=O)C(=O)NNC(=O)c2ccc(Cl)cc2Cl)cc1	-7.7% (inactive)
Cc1cc(NC(=O)/C(C#N)=C/c2ccco2)n(-c2ccccc2)n1	-20.2% (inactive)
O=C(NC(=S)N(CCCCO)C1CCCCC1)c1sc2ccccc2c1Cl	26% (active)
CCC1Nc2ncnc(N3CCOCC3)c2N(Cc2ccc(C)cc2)C1=O (stereo not drawn)	-18.9% (inactive)
CC(C)(C)OC(=O)C(Cl)(C(=O)OC(C)(C)C)c1ccc2nnnn2n1	-14.5% (inactive)
O=C(N/N=C/c1ccccc1[N+](=O)[O-])c1ccc(CN2CCOCC2)cc1	-14.3% (inactive)
CCOc1ccc2nc(N3C(=O)/C(=C/c4ccc(Cl)cc4)NC3=S)sc2c1	-21.3% (inactive)
COC(=O)Cn1c(=O)c(=O)n(CC(=O)OC)c2ccccc21	-18.3% (inactive)
O=C(CC1NC(=O)NC1=O)Nc1ccccc1 (stereo not drawn)	-21.4% (inactive)
COc1cccc(OC)c1OCCOCCN1CCN(C)CC1	-21% (inactive)
O=C(Nc1ccccc1C(=O)O)c1cccc(NC(=O)c2ccco2)c1	-3.3% (inactive)
N/C(=N\OCc1ccccc1)c1nonc1N	-14.5% (inactive)
O=C(CSc1nc(N2CCCCC2)nc(N2CCCCC2)n1)c1ccccc1	31.5% (active)

SMILES	activity change, less the hit threshold
Cc1ccc2[nH]c3c(c2c1)CNCC3	-13.7% (inactive)
CC1CC(C)CN(CCCNC(=O)Cc2c(C(=O)O)[nH]c3ccccc23)C1 (stereo not drawn)	-14.9% (inactive)
CC(Oc1ccccc1F)C(=O)NC1CCS(=O)(=O)C1 (stereo not drawn)	-17.8% (inactive)
Cc1cc(=O)oc(C)c1C(=O)NCCC(C)C	-6.2% (inactive)
COc1ccc(-n2nc(C(=O)NCC(=O)NCc3ccc(F)cc3)c3ccccc3c2=O)cc1OC	-10.3% (inactive)
COc1ccc(NC(=O)c2ccccc2SC)cc1OC	-19.4% (inactive)
COc1ccc(CN2CCn3ncc(C(=O)Nc4ccccc4)c3C2=O)cc1	-13.1% (inactive)
Cc1ccc(C(=O)NC(=S)Nc2ccccc2C(F)(F)F)cc1	-24.5% (inactive)
CNC(=O)c1cc(C(=O)c2ccc(F)cc2C(F)(F)F)c[nH]1	-11.8% (inactive)
C=CCN(c1cccc(C(F)(F)F)c1)S(=O)(=O)c1cccc(C(=O)OCC(=O)Nc2ccccc2)c1	-0.5% (inactive)
Cc1ccc(C(=O)N/N=C(/CC(=O)c2cccs2)C(F)(F)F)cc1	5.2% (active)
O=C(Nn1c(O)c(C=C2N=c3ccccc3=N2)sc1=S)c1cccc(Cl)c1	-23.1% (inactive)
CCc1ccc(NC(=O)C(=O)NNC(=O)c2cccs2)cc1	67.5% (active)
Cc1ccc(N=C2NC(=O)/C(=C/c3cccs3)S2)cc1C	-6.4% (inactive)
CN(C)c1oc(-c2ccccc2)nc1C#N	-16.2% (inactive)
COc1ccc(-c2c(C#N)c(SCC(=O)c3cc4ccccc4oc3=O)nc(C)c2C(=O)Nc2ccccc2)cc1	-11.8% (inactive)
CCCOc1ccc(C(=O)NNC(=S)NC(=O)c2ccccc2)cc1	-24.3% (inactive)
O=C(COc1ccc(Br)cc1Br)NC(=S)N1CCCc2ccccc21	-16.8% (inactive)
CC(C)OC(=O)c1c(NC(=O)c2ccco2)sc2c1CCCCC2	-27.5% (inactive)
COc1ccc(C(=O)CC(=O)C(=O)Nc2ccc(C)c(Cl)c2)cc1	-9% (inactive)
COc1ccccc1-n1cnc2sc(C)c(C)c2c1=O	-17.7% (inactive)
